Measured values from PubChem BioAssay (NCI).
About 79,000 compounds went through this panel and 15% of them were active in at least one assay; those are over-represented in the sample as a whole. Active and inactive are the calls of the source. Rule as the data show it: active = growth inhibition above about 70%; inactive = the rest.

What was measured:
[1] = NCI Yeast Anticancer Drug Screen. Data for the rad52 strain (AID 147);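 also: 0% = growth of vehicle-treated control cultures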; conditions: S. cerevisiae rad52 mutant growth inhibition, hits give high values
How it was run: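 Vehicle-treated cultures served as the reference for growth inhibition of compound-exposed yeast bearing a DNA repair mutation.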

[2] = NCI Yeast Anticancer Drug Screen. Data for the wt1 strain (AID 149);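 also: 0% = growth of vehicle-treated wt1 cultures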; conditions: S. cerevisiae wt1 strain (SPY 50644) growth inhibition, hits give high values
How it was run: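 Yeast wt1 strain exposed to compounds; growth inhibition measured relative to vehicle-treated controls.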

[3] = NCI Yeast Anticancer Drug Screen. Data for the rad50EPP+ strain (AID 151);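 also: 0% = growth of vehicle-treated control cultures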; conditions: S. cerevisiae rad50 mutant strain, hits give high values
How it was run: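 In this screen, rad50EPP+ yeast were exposed to compounds. Growth inhibition was scored against vehicle-treated controls.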

[4] = NCI Yeast Anticancer Drug Screen. Data for the mgt1 strain (AID 153); conditions: S. cerevisiae mgt1 mutant growth inhibition, hits give high values
How it was run: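 mgt1 strain exposed; growth vs vehicle control recorded as inhibition.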

[5] = NCI Yeast Anticancer Drug Screen. Data for the rad50 strain (AID 155);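 also: 0% = growth of vehicle-only cultures of the same strain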; conditions: S. cerevisiae rad50 strain growth inhibition, hits give high values
How it was run: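 Yeast carrying a defined DNA repair defect were exposed to test compounds, and growth was compared with vehicle-treated controls to give percent inhibition.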

[6] = NCI Yeast Anticancer Drug Screen. Data for the mec2-1 strain (AID 157); conditions: S. cerevisiae mec2-1 strain, hits give high values
How it was run: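 Vehicle-treated cultures served as reference for growth inhibition of compound-exposed mec2-1 yeast.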

[7] = NCI Yeast Anticancer Drug Screen. Data for the rad14 strain (AID 159);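 also: 0% = growth of vehicle-treated control cultures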; conditions: S. cerevisiae rad14 strain growth inhibition, hits give high values
How it was run: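 Yeast cells carrying a defined DNA-repair defect were exposed to compounds, and growth inhibition was calculated relative to vehicle-treated control cultures.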

[8] = NCI Yeast Anticancer Drug Screen. Data for the sgs1 mgt1 strain (AID 161);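 also: 0% = growth of cultures given vehicle only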; conditions: S. cerevisiae sgs1 mgt1 strain, hits give high values
How it was run: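 Mutant yeast exposed to compound; growth scored against vehicle-only wells.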

[9] = NCI Yeast Anticancer Drug Screen. Data for the CLN2oe strain (AID 163);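 also: 0% = growth of vehicle-only control cultures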; conditions: S. cerevisiae CLN2oe strain, hits give high values
How it was run: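 Inhibition relative to vehicle-treated yeast is reported. Cells: strain with genetic alteration in cell-cycle control, grown with compound.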

[10] = NCI Yeast Anticancer Drug Screen. Data for the cln2 rad14 strain (AID 165);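 also: 0% = growth equal to vehicle treated cultures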; conditions: S. cerevisiae cln2 rad14 strain, hits give high values
How it was run: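 Each compound was tested on cln2 rad14 yeast. Inhibition of growth was calculated against vehicle-exposed controls.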

[11] = NCI Yeast Anticancer Drug Screen. Data for the bub3 strain (AID 167); conditions: S. cerevisiae bub3 mutant strain, hits give high values
How it was run: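 Compounds were applied to a genetically altered yeast strain carrying a cell-cycle control defect. Growth inhibition was scored against vehicle-treated controls.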

[12] = NCI Yeast Anticancer Drug Screen. Data for the wt2 strain (AID 169);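 also: 0% = growth of vehicle-treated yeast cultures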; conditions: S. cerevisiae wt2 strain growth inhibition, hits give high values
How it was run: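 Inhibition of yeast growth was determined after compound treatment, normalised to controls receiving only vehicle.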

[13] = NCI Yeast Anticancer Drug Screen. Data for the mlh1 strain (AID 171);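 also: 0% = growth of vehicle-treated control cultures of the same strain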; conditions: S. cerevisiae mlh1 strain growth inhibition, hits give high values
How it was run: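 Vehicle-normalised growth inhibition of a repair- or checkpoint-altered yeast strain following compound treatment.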

[14] = NCI Yeast Anticancer Drug Screen. Data for the sgs1 strain (AID 173);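 also: 0% = growth of vehicle-only control cultures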; conditions: S. cerevisiae sgs1 mutant, hits give high values
How it was run: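 Screen format: yeast with repair or checkpoint alterations, compound exposure, growth read relative to vehicle.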

[15] = NCI Yeast Anticancer Drug Screen. Data for the mlh1 rad18 strain (AID 175); conditions: S. cerevisiae mlh1 rad18 strain growth inhibition, hits give high values
How it was run: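 Vehicle-treated cultures served as the reference for growth inhibition in a yeast strain carrying DNA damage repair alterations exposed to each compound.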

[16] = NCI Yeast Anticancer Drug Screen. Data for the rad18 strain (AID 177); conditions: S. cerevisiae rad18 mutant growth inhibition, hits give high values
How it was run: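 Test articles were incubated with altered yeast defective in DNA damage repair. Results are given as inhibition of growth versus vehicle.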

[17] = at 5.0 µM (retest, dose inferred, filed as 0.5)
[18] = at 50.0 µM (retest, dose inferred, filed as 5.0)

Measured: growth inhibition

Cc1cc(O)c(C(C)C)cc1C1(c2cc(C(C)C)c(O)cc2C)OC(=O)c2ccccc21
active: [5]; [18] 98% | [5]; at 50.0 µM 94.1% | [6]; [18] 98% | [6]; at 50.0 µM 91.7% | [8]; [18] 98% | [8]; at 50.0 µM 82% | [10]; [18] 97% | [10]; at 50.0 µM 97% | [11]; [18] 98% | [11]; at 50.0 µM 91.1% | [15]; [18] 98% | [15]; at 50.0 µM 91.6%
inactive: [1]; at 1.2 µM -4% | [1]; at 3.7 µM -3% | [1]; at 11.0 µM -5% | [1]; at 33.0 µM -3% | [1]; at 100.0 µM 34% | [2]; at 1.2 µM 2% | [2]; at 3.7 µM 2% | [2]; at 11.0 µM 5% | [2]; at 33.0 µM 1% | [2]; at 100.0 µM 20% | [3]; at 1.2 µM 0% | [3]; at 3.7 µM -1% | [3]; at 11.0 µM 0% | [3]; at 33.0 µM 0% | [3]; at 100.0 µM 0% | [4]; at 1.2 µM -1% | [4]; at 3.7 µM -1% | [4]; at 11.0 µM -2% | [4]; at 33.0 µM -3% | [4]; at 100.0 µM 18% | [5]; at 1.2 µM 3% | [5]; at 3.7 µM 0% | [5]; [17] 17% | [5]; at 11.0 µM 10% | [5]; at 33.0 µM 1% | [5]; at 100.0 µM 36% | [6]; at 1.2 µM 2% | [6]; at 3.7 µM 2% | [6]; [17] 0% | [6]; at 11.0 µM 1% | [6]; at 33.0 µM 4% | [6]; at 100.0 µM 29% | [7]; at 1.2 µM -1% | [7]; at 3.7 µM 1% | [7]; at 11.0 µM -1% | [7]; at 33.0 µM -4% | [7]; at 100.0 µM 33% | [8]; [17] 16% | [9]; at 1.2 µM -3% | [9]; at 3.7 µM -2% | [9]; at 11.0 µM -6% | [9]; at 33.0 µM -5% | [9]; at 100.0 µM 12% | [10]; [17] 51% | [11]; at 1.2 µM -2% | [11]; at 3.7 µM 1% | [11]; [17] -12% | [11]; at 11.0 µM -34% | [11]; at 33.0 µM 16% | [11]; at 100.0 µM 24% | [12]; at 1.2 µM -2% | [12]; at 3.7 µM -4% | [12]; at 11.0 µM -3% | [12]; at 33.0 µM -3% | [12]; at 100.0 µM 31% | [13]; at 1.2 µM 5% | [13]; at 3.7 µM 3% | [13]; at 11.0 µM 3% | [13]; at 33.0 µM -24% | [13]; at 100.0 µM 31% | [14]; at 1.2 µM 2% | [14]; at 3.7 µM 4% | [14]; at 11.0 µM 5% | [14]; at 33.0 µM 2% | [14]; at 100.0 µM 48% | [15]; [17] 9% | [16]; at 1.2 µM 10% | [16]; at 3.7 µM 4% | [16]; at 11.0 µM -2% | [16]; at 33.0 µM 3% | [16]; at 100.0 µM 32%

CC(C)(C)[Si](C)(C)OCC1CCC(n2cnc3c(NC(=O)c4ccccc4)ncnc32)O1 (stereo not drawn)
active: [5]; at 50.0 µM 87.5% | [6]; at 50.0 µM 90%
inactive: [1]; at 1.2 µM -2% | [1]; at 3.7 µM -3% | [1]; at 11.0 µM -2% | [1]; at 33.0 µM -1% | [1]; at 100.0 µM -2% | [2]; at 1.2 µM 0% | [2]; at 3.7 µM 0% | [2]; at 11.0 µM 0% | [2]; at 33.0 µM 4% | [2]; at 100.0 µM -2% | [3]; at 1.2 µM -3% | [3]; at 3.7 µM -2% | [3]; at 11.0 µM 1% | [3]; at 33.0 µM 5% | [3]; at 100.0 µM 5% | [4]; at 1.2 µM -3% | [4]; at 3.7 µM -6% | [4]; at 11.0 µM 0% | [4]; at 33.0 µM 0% | [4]; at 100.0 µM -2% | [5]; at 1.2 µM 1% | [5]; at 3.7 µM -49% | [5]; [17] 0% | [5]; at 11.0 µM -28% | [5]; at 33.0 µM 2% | [5]; [18] 31% | [5]; at 100.0 µM 1% | [6]; at 1.2 µM -3% | [6]; at 3.7 µM 0% | [6]; [17] -2% | [6]; at 11.0 µM -1% | [6]; at 33.0 µM 0% | [6]; [18] 49% | [6]; at 100.0 µM 0% | [7]; at 1.2 µM -1% | [7]; at 3.7 µM -2% | [7]; at 11.0 µM 3% | [7]; at 33.0 µM 3% | [7]; at 100.0 µM 2% | [8]; [17] -1% | [8]; [18] 6% | [8]; at 50.0 µM 27.2% | [9]; at 1.2 µM -2% | [9]; at 3.7 µM 0% | [9]; at 11.0 µM 5% | [9]; at 33.0 µM -1% | [9]; at 100.0 µM -4% | [10]; [17] -4% | [10]; [18] 30% | [10]; at 50.0 µM 42.2% | [11]; at 1.2 µM 2% | [11]; at 3.7 µM 0% | [11]; [17] -2% | [11]; at 11.0 µM 1% | [11]; at 33.0 µM -2% | [11]; [18] 30% | [11]; at 50.0 µM 23.1% | [11]; at 100.0 µM -4% | [12]; at 1.2 µM -1% | [12]; at 3.7 µM 7% | [12]; at 11.0 µM -2% | [12]; at 33.0 µM 5% | [12]; at 100.0 µM -1% | [13]; at 1.2 µM 0% | [13]; at 3.7 µM -3% | [13]; at 11.0 µM -1% | [13]; at 33.0 µM -1% | [13]; at 100.0 µM -1% | [14]; at 1.2 µM -2% | [14]; at 3.7 µM -2% | [14]; at 11.0 µM 0% | [14]; at 33.0 µM 1% | [14]; at 100.0 µM 0% | [16]; at 1.2 µM -3% | [16]; at 3.7 µM 2% | [16]; at 11.0 µM -1% | [16]; at 33.0 µM 1% | [16]; at 100.0 µM -1%
